The text below walks through data of PubChem BioAssay AID2284143 (EPA ToxCast).

Active and inactive are the calls of the source. The calls were made as follows: active = hit-call score of the fitted dose curve at least 0.9, where 1 is the maximum; inactive = score below 0.9.

human Adenosine Receptor A2A, ADORA2A (gene 135), sequence (P29274 whole entry, looked up): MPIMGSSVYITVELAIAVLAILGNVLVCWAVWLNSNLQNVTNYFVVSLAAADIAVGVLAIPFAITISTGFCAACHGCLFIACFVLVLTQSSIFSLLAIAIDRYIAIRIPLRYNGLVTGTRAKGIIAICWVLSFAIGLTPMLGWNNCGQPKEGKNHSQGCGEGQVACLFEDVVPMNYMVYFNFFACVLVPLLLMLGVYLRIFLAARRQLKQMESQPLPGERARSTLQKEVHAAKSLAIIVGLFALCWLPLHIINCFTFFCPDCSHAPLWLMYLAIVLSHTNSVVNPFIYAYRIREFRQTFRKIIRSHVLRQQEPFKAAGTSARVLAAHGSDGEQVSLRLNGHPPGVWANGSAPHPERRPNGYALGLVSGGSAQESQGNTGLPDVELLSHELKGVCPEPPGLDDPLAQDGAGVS

In the test the target is human Adenosine Receptor A2A, ADORA2A (gene 135) (UniProt P29274). In words: ERF_FR_GPCR_hADORA2A: Eurofins (ERF) G Protein-Coupled Receptor (GPCR) Radioligand Binding LeadHunter Assay for human Adenosine Receptor A2A Agonism, conducted at France lab site. Here is the method:
ERF_FR_GPCR_hADORA2A is a biochemical, single-readout assay that uses extracted gene-proteins in a cell-free assay. Measurements were taken 2 hour after chemical dosing in a 96-well plate. See A2A Human Adenosine GPCR Binding (Agonist Radioligand) Assay, Cerep.ERF_FR_GPCR_hADORA2A is an assay component calculated from the ERF_FR_GPCR_hADORA2A assay. It is designed to measure radioligand binding using a type of binding reporter as detected by scintillation counting with radiometry technology.Data from the assay component ERF_FR_GPCR_hADORA2A was analyzed at the assay endpoint, ERF_FR_GPCR_hADORA2A, in the positive analysis fitting direction relative to DMSO as the negative control and baseline of activity. Using a type of binding reporter, gain-of-signal activity can be used to understand changes in binding as they relate to gene ADORA2A. To generalize the intended target to other relatable targets, this assay endpoint is annotated to the gpcr intended target family, where the subfamily is adenosine.
Human cells are incubated for 60 minutes in room temprature, using [3H]CGS 21680 ligand at 6 Kd (nM) with NECA control inhibitor.Test Sample Requirements: Minimum for 1) Screen: 60 ul of 10 mM stock -OR- 1 mg (pre-weighed) for […] uM final testing. 2) Dose Response: 90 ul of 10 mM stock -OR- 1 mg (pre-weighed) for a top concentration at 10 uM.
A word on the AC50: it is the midpoint of the concentration-response curve, whichever way the signal moves. Take `O=C(/C=C/c1ccc(O)cc1)CC(=O)/C=C/c1ccc(O)cc1`: the AC50 is 421 nM (active).
